POLI inh: inhibitors of human DNA polymerase iota. Q9UNA4. actives 1% (n = 390,000). Potency, µM (titrated, usually from 115 µM), without a hit: top-dose activity, negative = inhibition, usual class: inhibitors. Pol iota fluorescent replication assay, 10 min. AID 588590; note: potency is the fitted concentration of half-maximal effect
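Pol iota at 10 nM preincubated 15 min with compounds at room temperature; reaction started with fluorescent substrate, 50 nM final. Fluorescence read kinetically at 0 and 10 min; buffer-only wells as negative control.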
PI4K2A inh: inhibitors of human PI4K2A; Q9BTU6; purified PI4K2A, ADP-Glo luminescence, 1 h; hits give low values; activity change, negative = inhibition, % at 76.9 µM; actives 0.13% (n = 420,000); in the data active = activity change below about -50%; inconclusive = mostly about -30% to -49%;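 note: -100% = wells without enzyme as full effect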
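PI4K2A activity was measured by ADP-Glo luminescence: enzyme (4 ug/mL stock) and phosphatidylinositol (1.2 mM stock) in Tris pH 7.5/MgCl2/EGTA/Triton X-100 buffer were reacted with ATP (300 microM stock) for one hour at ambient temperature.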
Pol beta inh: blocks human DNA polymerase beta activity | Pol beta primer extension/strand displacement, fluorescence kinetic | P06746 | actives 1.3% (n = 340,000) | AID 485314 | Potency, µM (series often up to 114 µM), for the others: at the highest dose activity change, negative = inhibition, actives largely listed as inhibitors; note: potency is the fitted concentration of half-maximal effect; % is set by controls: 0 for no effect and ±100 for the full control effect
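Kinetic readout of DNA synthesis with strand displacement by Pol beta. Compound and 10 nM enzyme sit 15 min at room temperature; 50 nM substrate starts the reaction, read immediately and at 10 min.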
PI5P4Ka inh: inhibitors of human PI5P4K alpha; P48426; PI5P4Kalpha enzyme, ADP-Glo luminescence, 60 min; hits give low values; max response, %; actives 1.2% (n = 330,000); active = max response of -50% or lower; inconclusive = between -30% and -50%; inactive = -30% or higher; note: value at the top dose of about 77 µM; % is set by controls: 0 for no effect and ±100 for the full control effect
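Single end-point luminescence (ADP-Glo) quantified ADP from PI5P4Kalpha turnover; ATP 5 microM final, 1 h at RT, 0.1% CHAPS and 0.28 mM EGTA in HEPES pH 7.4.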
POLH inh: blocks human DNA polymerase eta activity; Q9Y253; recombinant Pol eta, fluorescent DNA replication assay; Potency, µM (titrated, usually from 114 µM), without a hit: top-dose activity change, negative = inhibition, actives largely listed as inhibitors; actives 1.2% (n = 390,000); AID 588591; note: potency is the fitted concentration of half-maximal effect; % is set by controls: 0 for no effect and ±100 for the full control effect
Target sequence (Q9Y253 whole entry, looked up): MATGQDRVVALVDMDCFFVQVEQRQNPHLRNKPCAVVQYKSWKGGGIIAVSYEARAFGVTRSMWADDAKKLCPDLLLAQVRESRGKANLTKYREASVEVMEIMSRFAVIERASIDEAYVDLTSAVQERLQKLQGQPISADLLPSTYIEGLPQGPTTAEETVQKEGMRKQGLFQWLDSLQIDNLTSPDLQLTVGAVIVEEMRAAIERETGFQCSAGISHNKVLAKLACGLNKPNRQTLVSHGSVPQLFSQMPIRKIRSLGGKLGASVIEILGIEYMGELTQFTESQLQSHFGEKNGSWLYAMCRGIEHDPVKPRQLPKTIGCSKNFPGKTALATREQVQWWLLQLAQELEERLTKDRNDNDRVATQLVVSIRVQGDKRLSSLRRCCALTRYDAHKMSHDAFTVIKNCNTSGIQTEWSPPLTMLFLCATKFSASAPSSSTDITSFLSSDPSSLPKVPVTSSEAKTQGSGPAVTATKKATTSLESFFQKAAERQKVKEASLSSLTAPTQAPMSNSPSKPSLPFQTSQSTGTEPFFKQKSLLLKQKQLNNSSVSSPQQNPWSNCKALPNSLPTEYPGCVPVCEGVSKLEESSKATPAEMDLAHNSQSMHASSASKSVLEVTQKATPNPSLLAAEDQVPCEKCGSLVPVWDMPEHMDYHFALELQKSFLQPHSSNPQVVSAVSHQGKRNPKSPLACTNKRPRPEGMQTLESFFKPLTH
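Fluorescent replication assay: 50 nM final substrate added after a 15 min room-temperature compound preincubation with 10 nM enzyme. Signal taken at 0 min and again at 10 min.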
Pol kappa inh: inhibitors of human DNA polymerase kappa | Q9UBT6 | purified Pol kappa, fluorescent DNA synthesis assay, 10 min | AID 588579 | Potency, µM (titrated, usually from 107 µM), for inactives: at the top dose activity, negative = inhibition, most hits filed as inhibitors | actives 0.53% (n = 400,000); note: potency is the fitted concentration of half-maximal effect; % is set by controls: 0 for no effect and ±100 for the full control effect
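Kinetic fluorescence screen: compound preincubated 15 min RT with 10 nM enzyme; 50 nM substrate (final) initiates; reads at 0/10 min.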
* = called active by the depositor; ? = inconclusive; . = no result given; [ ] = another dose, or the depositor's remark. Only some compounds are listed: those with a hit (about 2.8% of all), similar ones and a draw of the others. Unless noted, calls come from the whole dose curve; as a rule, active = well fitted inhibition curve with a large enough effect; inconclusive = small, poorly fitted or top-dose-only effect, or another doubt; inactive = no such curve, though single readings can be large or run the other way.

SMILES	POLI inh	PI4K2A inh	Pol beta inh	PI5P4Ka inh	POLH inh	Pol kappa inh
COc1cc(/C=C/C(=O)O[C@H]2CC[C@]34C[C@]35CC[C@]3(C)[C@@H]([C@H](C)CCC=C(C)C)CC[C@@]3(C)[C@@H]5CC[C@H]4C2(C)C)ccc1O	.	2	.	.	.	.
COc1ccc(OC)c(C(=O)COC(=O)CNC(=O)C2CCCCC2)c1	6%	4	6%	.	2%	-9%
Cc1cc(C)cc(NC(=O)CSc2nc(=O)[nH]c3c2CCC3)c1	18%	0	3%	.	-15%	0%[60.1 µM]
COc1ccccc1C(=O)NC1CCCCN(Cc2cccc(F)c2)C1=O (stereo not drawn)	.	-3	.	.	.	.
CC(C)CCn1c(SCC(=O)N2CC(=O)Nc3ccccc32)nc2scc(-c3cccs3)c2c1=O	?	-22	22µM*	-67*	?	?
COc1ccc(C(=O)Nc2noc3ccccc23)cc1	11%	-73*	13%	.	.	11%
Clc1nssc1=Nc1nncs1	?	-28	.	-55*	15%	-1%
Cc1cccc(C(=O)Nc2ccc(C(=O)OCc3cc(=O)n4c(C)csc4n3)cc2)c1	-28%	1	13µM*	.	-21%	-5%[60.1 µM]
Brc1cccc(-c2nnc(CN3CCN(c4ccccn4)CC3)o2)c1	11%	2	2%	.	4%	-24%
Cc1cc(C)n(-c2ccc([N+](=O)[O-])cc2-c2nn[nH]n2)n1	-18%	-5	3%	-2	-6%	11%
COc1ccccc1/C=c1/[nH]c(=O)/c(=C\c2ccccc2OC)[nH]c1=O	12%	.	.	.	.	7%
O=C1C(=Cc2cn(-c3ccccc3)nc2-c2ccc(OCc3ccccc3F)cc2)SC(=S)N1CCS(=O)(=O)O	.	-2	.	-79*	.	.
CC(C)C[C@H]1COc2cccc(F)c2S(=O)(=O)N1Cc1cn(Cc2ccc(F)cc2)nn1	.	-2	.	.	.	.
C/C(=N\OCC(=O)OCC(=O)NCc1ccccc1)c1ccc2c(c1)OCO2	40µM*	-1	.	-11	20µM*	?
COCCN(Cc1cc2cc(C)cc(C)c2nc1Cl)C(=O)Nc1ccccc1	35%	6	?	.	-14%	-9%
COc1ccc2c(c1)c1nnc(SCCN3CCOCC3)nc1n2C	7%	.	.	.	.	-5%
Cc1ccc(Nc2nc3c([nH]2)c(=O)n(C)c(=O)n3C)cc1	24%	-2	11%	.	-18%	-7%
O=C(O)c1cc([N+](=O)[O-])cc2c1nnn2O	?	-22	1%	-67*	-14%	0%
Cc1[nH]nc2c1C(c1ccsc1)C(C#N)=C(N)O2 (stereo not drawn)	3%	0	7%	-60*	-1%	-7%
O=C(NNc1c2ccccc2nc2ccccc12)c1ccccc1O	-8%	-5	?	-11	-18%	-9%
COc1ccc(Cl)cc1NC(=O)C1CCN(S(=O)(=O)c2ccc(F)cc2)CC1	89µM*	0	17%	.	-16%	-38%
C[C@@]12CCC[C@H]1[C@@H]1CC[C@H]3C[C@@H](O)CC[C@]3(C)[C@H]1CC2	.	2	.	.	.	.
CCc1ccc(Nc2nc3c(S(=O)(=O)c4ccc(C)cc4)nnn3c3ccsc23)cc1	4%	0	9%	.	0%	-5%
COc1cc(N)c(C(=O)c2nccc3cc(OC)c(OC)cc23)cc1OC	234%	0	44%	3	11%	3%
Nc1ccc(N(CCO)CCO)cc1	2.8µM*	-52*	18µM*	-1	-20%	-41%
SMILES	POLI inh	PI4K2A inh	Pol beta inh	PI5P4Ka inh	POLH inh	Pol kappa inh
CCS(=O)(=O)c1ccc2oc(SCC(=O)c3ccco3)nc2c1	?	-5	0%	-19	16µM*	-11%
Cc1ccc2c(CC(=O)OCc3csc(C)n3)coc2c1	-3%	3	7%	.	-1%	-10%
CC(=O)NC(Cc1ccc(Cl)cc1)C(=O)NCC(N)C(=O)c1ccccc1 (stereo not drawn)	7%	.	.	.	.	-5%
COc1ccc(-c2nnc(SCC(=O)Nc3cccc(F)c3)s2)cc1	-10%	3	35µM*	.	-6%	-13%[60.1 µM]
COc1cccc(/C=N\NC(=O)c2ccc(Cn3cc(Br)c([N+](=O)[O-])n3)o2)c1O	-7%	-9	40µM*	-8	-11%	-12%
COc1ccc(CNC(=O)Cn2ncc3c([nH]c4ccccc43)c2=O)cc1	14%	-4	3%	.	-6%	2%
Cn1nc(-c2ccc(Cl)cc2)c2cc(C(=O)NCCCN3CCCC3)sc21	?	3	50µM*	6	9%	-25%
Cc1cc(NS(=O)(=O)c2ccc(NC(=O)C(F)(F)F)cc2)nc(C)n1	24%	-1	56µM*	-2	3%	-6%
C=CCn1c(COc2ccccc2F)nnc1SCC(=O)NC(=O)NCc1ccco1	32µM*	?	40µM*	.	?	?
CC(C)CC(NC(=O)OC(C)(C)C)c1cn([C@@H](Cc2ccc(O)cc2)C(=O)N2CCN(C(=O)OC(C)(C)C)CC2)nn1 (stereo partly drawn)	15%	-2	35µM*	0	-22%	-7%
CC(C)Oc1ccc(CNC(=O)c2ccc3c(c2)N(Cc2ccc(F)cc2)CCS3)cc1	6%	2	8%	.	.	-4%
O=C(Nc1ccc2nc(-c3ccco3)c(-c3ccco3)nc2c1)N1CCCCCC1	3.2µM*	-51*	2.2µM*	.	10µM*	7.1µM*
Nc1nc2c(nc(Br)n2C2OC3COP(=O)(O)O[C@@H]3C2O)c(=O)[nH]1 (stereo partly drawn)	.	-9	.	.	.	-7%[60.1 µM]
CCOC1=C/C(=C/c2c(N)n3nc(CC(=O)N4CCCCC4)sc3nc2=O)C=CC1=O	?	4	-29%	-66*	?	?
Cc1cc(C)c2c(=O)n(CC(=O)Nc3cccc(F)c3)sc2n1	?	0	2%	-67*	2%	6%

Source: PubChem
